{"source": "the supplement of paper PMC11628255", "about": "“Interference of metal ions on the bioluminescent signal of firefly, Renilla, and NanoLuc luciferases in high-throughput screening assays” (Frontiers in Chemistry, 2024)", "system": "NanoLuc luciferase (NLuc)", "test": "residual bioluminescent signal relative to negative (DMSO) control; higher = less interference (more residual luciferase signal)", "protocol": "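Purified luciferase (FLuc 10 nM + 10 uM D-luciferin; NLuc 10 pM + 10 uM furimazine; RLuc 50 pM + 2 uM coelenterazine) in 384-well plates; metal salt pre-incubated with enzyme 10 min at RT, substrate added and luminescence read after 10 min. Signal normalised to plate DMSO negative control (% N_VALUE = x/mean neg *100); triplicate wells at 0.01, 1 and 5 mM salt.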", "key": {"[1]": {"conditions": "metal salt concentration 0.01 mM, HEPES conditions (100 mM HEPES, 0.1% BSA, pH 7.5)"}, "[2]": {"conditions": "metal salt concentration 0.01 mM, screening conditions (PBS, 0.1% BSA, pH 7.4)"}, "[3]": {"conditions": "metal salt concentration 1 mM, HEPES conditions (100 mM HEPES, 0.1% BSA, pH 7.5)"}, "[4]": {"conditions": "metal salt concentration 1 mM, screening conditions (PBS, 0.1% BSA, pH 7.4)"}, "[5]": {"conditions": "metal salt concentration 5 mM, HEPES conditions (100 mM HEPES, 0.1% BSA, pH 7.5)"}, "[6]": {"conditions": "metal salt concentration 5 mM, screening conditions (PBS, 0.1% BSA, pH 7.4)"}}, "note": "± gives the standard deviation of the averaged measurements.", "data": [{"smiles": "[Cl][Fe]([Cl])[Cl]", "note": "[iron(III) chloride]", "values": [{"measurement": "residual bioluminescent signal", "setting": "[1]", "value": "90.2 ± 4", "unit": "%"}, {"measurement": "residual bioluminescent signal", "setting": "[2]", "value": "93 ± 3", "unit": "%"}, {"measurement": "residual bioluminescent signal", "setting": "[3]", "value": "0.54 ± 0.37", "unit": "%"}, {"measurement": "residual bioluminescent signal", "setting": "[4]", "value": "53.4 ± 2.6", "unit": "%"}, {"measurement": "residual bioluminescent signal", "setting": "[5]", "value": "0.188 ± 0.081", "unit": "%"}, {"measurement": "residual bioluminescent signal", "setting": "[6]", "value": "0.189 ± 0.24", "unit": "%"}]}, {"smiles": "CC#N.CC#N.CC#N.CC#N.F[B-](F)(F)F.[Cu+]", "note": "[tetrakis(acetonitrile)copper(I) tetrafluoroborate]", "values": [{"measurement": "residual bioluminescent signal", "setting": "[1]", "value": "92.6 ± 2.9", "unit": "%"}, {"measurement": "residual bioluminescent signal", "setting": "[2]", "value": "90 ± 3", "unit": "%"}, {"measurement": "residual bioluminescent signal", "setting": "[3]", "value": "0.251 ± 0.095", "unit": "%"}, {"measurement": "residual bioluminescent signal", "setting": "[4]", "value": "0.838 ± 0.074", "unit": "%"}, {"measurement": "residual bioluminescent signal", "setting": "[5]", "value": "0.149 ± 0.095", "unit": "%"}, {"measurement": "residual bioluminescent signal", "setting": "[6]", "value": "0.354 ± 0.31", "unit": "%"}]}, {"smiles": "O=S(=O)([O-])[O-].[Fe+2]", "note": "[iron(II) sulfate]", "values": [{"measurement": "residual bioluminescent signal", "setting": "[1]", "value": "92.06 ± 0.82", "unit": "%"}, {"measurement": "residual bioluminescent signal", "setting": "[2]", "value": "97.1 ± 1.1", "unit": "%"}, {"measurement": "residual bioluminescent signal", "setting": "[3]", "value": "12.2 ± 3.3", "unit": "%"}, {"measurement": "residual bioluminescent signal", "setting": "[4]", "value": "29 ± 1.3", "unit": "%"}, {"measurement": "residual bioluminescent signal", "setting": "[5]", "value": "0.329 ± 0.23", "unit": "%"}, {"measurement": "residual bioluminescent signal", "setting": "[6]", "value": "1.15 ± 0.23", "unit": "%"}]}, {"smiles": "O=S(=O)([O-])[O-].[Mn+2]", "note": "[manganese(II) sulfate]", "values": [{"measurement": "residual bioluminescent signal", "setting": "[1]", "value": "93.9 ± 2.1", "unit": "%"}, {"measurement": "residual bioluminescent signal", "setting": "[2]", "value": "96.1 ± 2.1", "unit": "%"}, {"measurement": "residual bioluminescent signal", "setting": "[3]", "value": "95 ± 3", "unit": "%"}, {"measurement": "residual bioluminescent signal", "setting": "[4]", "value": "92.7 ± 1.3", "unit": "%"}, {"measurement": "residual bioluminescent signal", "setting": "[5]", "value": "96 ± 1.4", "unit": "%"}, {"measurement": "residual bioluminescent signal", "setting": "[6]", "value": "73.4 ± 2.1", "unit": "%"}]}, {"smiles": "[Cl-].[Na+]", "note": "[sodium chloride]", "values": [{"measurement": "residual bioluminescent signal", "setting": "[1]", "value": "95.5 ± 3.6", "unit": "%"}, {"measurement": "residual bioluminescent signal", "setting": "[2]", "value": "99.4 ± 2.9", "unit": "%"}, {"measurement": "residual bioluminescent signal", "setting": "[3]", "value": "99.8 ± 3.9", "unit": "%"}, {"measurement": "residual bioluminescent signal", "setting": "[4]", "value": "102 ± 4.1", "unit": "%"}, {"measurement": "residual bioluminescent signal", "setting": "[5]", "value": "98.5 ± 2.6", "unit": "%"}, {"measurement": "residual bioluminescent signal", "setting": "[6]", "value": "99.4 ± 4.3", "unit": "%"}]}, {"smiles": "O=C([O-])[O-].[Cs+].[Cs+]", "note": "[caesium carbonate]", "values": [{"measurement": "residual bioluminescent signal", "setting": "[1]", "value": "99.36 ± 0.78", "unit": "%"}, {"measurement": "residual bioluminescent signal", "setting": "[2]", "value": "98.8 ± 6.6", "unit": "%"}, {"measurement": "residual bioluminescent signal", "setting": "[3]", "value": "96.5 ± 3.1", "unit": "%"}, {"measurement": "residual bioluminescent signal", "setting": "[4]", "value": "102 ± 3", "unit": "%"}, {"measurement": "residual bioluminescent signal", "setting": "[5]", "value": "91.4 ± 3.5", "unit": "%"}, {"measurement": "residual bioluminescent signal", "setting": "[6]", "value": "92.2 ± 2.9", "unit": "%"}]}, {"smiles": "O.O.O.O.O.O.O.O=S(=O)([O-])[O-].[Mg+2]", "note": "[magnesium sulfate]", "values": [{"measurement": "residual bioluminescent signal", "setting": "[1]", "value": "91 ± 1.1", "unit": "%"}, {"measurement": "residual bioluminescent signal", "setting": "[2]", "value": "97.44 ± 0.7", "unit": "%"}, {"measurement": "residual bioluminescent signal", "setting": "[3]", "value": "99 ± 1.7", "unit": "%"}, {"measurement": "residual bioluminescent signal", "setting": "[4]", "value": "95.09 ± 0.87", "unit": "%"}, {"measurement": "residual bioluminescent signal", "setting": "[5]", "value": "107 ± 3.1", "unit": "%"}, {"measurement": "residual bioluminescent signal", "setting": "[6]", "value": "95.5 ± 2.1", "unit": "%"}]}]}
